This is part of a sample that, as a whole, favours compounds with a hit. Of some 79,000 tested, about 15% had one in any assay. A number with no mark means an inactive call. Activity calls are given as the source filed them. No stated cut-off is given here; in the data, active means growth inhibition above about 70%; inactive means the rest.
Key:
[1] = NCI Yeast Anticancer Drug Screen. Data for the rad50 strain (AID 155);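 further: 0% = growth of vehicle-only cultures of the same strain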; conditions: S. cerevisiae rad50 strain growth inhibition, active compounds read high
In short: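 DNA repair mutant yeast, compound exposure, growth read-out; inhibition is taken relative to vehicle.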

[2] = NCI Yeast Anticancer Drug Screen. Data for the mec2-1 strain (AID 157); conditions: S. cerevisiae mec2-1 strain, active compounds read high
In short: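 Readout is yeast growth inhibition, normalised to vehicle-treated controls, in the mec2-1 strain exposed to compound.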

[3] = NCI Yeast Anticancer Drug Screen. Data for the sgs1 mgt1 strain (AID 161);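 further: 0% = growth of cultures given vehicle only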; conditions: S. cerevisiae sgs1 mgt1 strain, active compounds read high
In short: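 Growth of a repair-deficient yeast mutant was monitored after compound treatment and expressed as inhibition relative to vehicle-treated cultures.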

[4] = NCI Yeast Anticancer Drug Screen. Data for the cln2 rad14 strain (AID 165);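 further: 0% = growth equal to vehicle treated cultures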; conditions: S. cerevisiae cln2 rad14 strain, active compounds read high
In short: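 Relative to vehicle controls, growth inhibition of compound-treated cln2 rad14 yeast was recorded.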

[5] = NCI Yeast Anticancer Drug Screen. Data for the bub3 strain (AID 167); conditions: S. cerevisiae bub3 mutant strain, active compounds read high
In short: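 In this screen, a yeast mutant lacking normal mitotic checkpoint function is challenged with compound. Relative growth versus vehicle gives the inhibition value.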

[6] = NCI Yeast Anticancer Drug Screen. Data for the mlh1 rad18 strain (AID 175); conditions: S. cerevisiae mlh1 rad18 strain growth inhibition, active compounds read high
In short: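 Test agents were incubated with a yeast strain of defined genotype (DNA damage repair defect). Inhibition of growth was derived by comparison with vehicle-exposed cultures.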

[7] = at 5.0 µM (retest, dose inferred, filed as 0.5)
[8] = at 50.0 µM (retest, dose inferred, filed as 5.0)

Row | Compound | growth inhibition [1, 7] [%] | growth inhibition [1, 8] | growth inhibition ([1]; at 50.0 µM) | growth inhibition [2, 7] [%] | growth inhibition [2, 8] | growth inhibition ([2]; at 50.0 µM) | growth inhibition [3, 7] [%] | growth inhibition [3, 8] | growth inhibition ([3]; at 50.0 µM) | growth inhibition [4, 7] [%] | growth inhibition [4, 8] | growth inhibition ([4]; at 50.0 µM) | growth inhibition [5, 7] | growth inhibition [5, 8] | growth inhibition ([5]; at 50.0 µM) | growth inhibition [6, 7] | growth inhibition [6, 8] | growth inhibition ([6]; at 50.0 µM)
1 | CCO/C=C1\N=C(C(O)(c2ccc(Cl)cc2)c2ccc(Cl)cc2)OC1=O | -1 | 3% | 48.7% | 1 | 16% | 16% | -2 | 1% | 18.8% | 1 | -1% | 44.5% | 13% | 8% | 43.1% | -1% | 10% | 34%
2 | CCCOc1ccc(/C=N/NC(N)=S)cc1 | 16 | 73% (active) | 42.1% | 0 | 50% | 59.5% | 16 | 74% (active) | 69.7% | 7 | 65% | 76.5% (active) | -72% | 70% (active) | 63.7% | 12% | 75% (active) | 67.3%
3 | OC(/C=C/c1ccccc1)(c1ccccc1)c1nc2ccccc2s1 (stereo not given) | 35 | 98% (active) | -8% | 59 | 98% (active) | 1.95% | 5 | 97% (active) | -11.3% | 26 | 93% (active) | -23.1% | 6% | 98% (active) | -12.8% | 20% | 96% (active) | -3.45%
4 | COc1ccc(C(=O)c2ccc([N+](=O)[O-])cc2)cc1 | -1 | -19% | -4.55% | 7 | -9% | -12.2% | 3 | 0% | -3.8% | -15 | -47% | 53.4% | 9% | -17% | 17.5% | 13% | 0% | -21.6%
5 | NC(=O)N/N=C1/CC2CCCCC2c2ccccc21 (stereo not given) | 12 | 92% (active) | 67.8% | -4 | 86% (active) | 13% | -2 | 66% | 58% | 0 | 69% | 19.2% | 0% | 94% (active) | 86.2% (active) | -6% | 94% (active) | 23.5%
6 | C/C=C/C(=O)N1c2ccccc2CC1c1c(C)[nH]c2ccccc12 (stereo not given) | 7 | 90% (active) | 94.3% (active) | 3 | 96% (active) | 94.8% (active) | 3 | 95% (active) | 94.3% (active) | 2 | 86% (active) | 96% (active) | 6% | 86% (active) | 95.5% (active) | 22% | 96% (active) | 96.6% (active)
7 | CN(O)C(=S)c1ccccc1 | 50 | 87% (active) | 91.7% (active) | 43 | 73% (active) | 93.3% (active) | 55 | 99% (active) | 92.5% (active) | 41 | 99% (active) | 89.6% (active) | 95% (active) | 99% (active) | 91.8% (active) | 36% | 67% | 86.7% (active)
8 | CCc1cccc(C)c1NC(=O)/C(Cl)=C(\Cl)C(=O)O | 67 | 99% (active) | 99.4% (active) | 65 | 100% (active) | 99.5% (active) | 67 | 100% (active) | 99.7% (active) | 54 | 99% (active) | 99.1% (active) | 94% (active) | 100% (active) | 99.5% (active) | 53% | 100% (active) | 99.4% (active)
9 | Clc1cc2n[nH]nc2c(Cl)c1Cl | -6 | 63% | 74.8% (active) | 6 | 84% (active) | 95.9% (active) | 16 | 83% (active) | 46.8% | -17 | 65% | 88.7% (active) | -13% | 48% | 85.8% (active) | 6% | 94% (active) | 93.3% (active)
10 | CC(=O)Nc1ccc(C(=O)NN2C(=O)C(Cl)C2c2cc(Br)cc(Br)c2O)cc1 (stereo not given) | 20 | -5% | -18% | -6 | 5% | -25.1% | -1 | -7% | -23.4% | 0 | 12% | 2% | -17% | -11% | 0.85% | 7% | 26% | -35%
11 | CCc1cccc(CC)c1N=Nc1c(N)nc(N)[nH]c1=O | -11 | -6% | -4.8% | -23 | -9% | -32% | -11 | 6% | 39.8% | 0 | 2% | -21% | -2% | -3% | -19.8% | 8% | -30% | -11.7%
12 | C=C(c1ccc2nc(NC(=O)OC)[nH]c2c1)c1cccs1 | -4 | 47% | 61.3% | -7 | 88% (active) | 93.2% (active) | -4 | 72% (active) | 91.8% (active) | -9 | 18% | 41.1% | -3% | 84% (active) | 90.5% (active) | -9% | 92% (active) | 95% (active)
13 | OC(Cc1cccnc1)(c1ccccc1)c1ccc(Cl)cc1 (stereo not given) | -7 | 69% | 97.5% (active) | -3 | 80% (active) | 98% (active) | 6 | 79% (active) | 97.3% (active) | -1 | 64% | 94.2% (active) | -3% | 77% (active) | 97.2% (active) | -5% | 71% (active) | 98% (active)
14 | CSC(=S)n1nc(-c2ccccc2)c(N=Nc2ccccc2[N+](=O)[O-])c1C | -1 | 92% (active) | 97% (active) | -4 | 96% (active) | 96.2% (active) | 5 | 96% (active) | 97% (active) | -12 | 94% (active) | 92% (active) | 0% | 95% (active) | 94.3% (active) | -1% | 93% (active) | 98% (active)
15 | CCCCc1ccc2c(c1)Nc1cc3ccccc3cc1N2 | -3 | 55% | 86.3% (active) | 1 | 26% | 44.5% | 0 | 56% | 54.9% | -13 | 30% | 33.4% | 6% | 81% (active) | 77.8% (active) | 7% | 59% | 95% (active)
16 | CC1C=CC(C)C2C(=O)C3C(C)C=CC(C)C3C(=O)C12 (stereo not given) | 0 | -7% | -10.3% | 6 | 14% | -6.45% | -1 | 9% | 3.65% | 18 | 23% | 38.5% | -12% | 0% | 18.9% | 1% | -7% | 8.9%
17 | CN(C)CC1CC/C(=C\c2ccc(Cl)c(Cl)c2)C1=O (stereo not given) | 21 | 98% (active) | 93.1% (active) | 44 | 99% (active) | 93.6% (active) | 25 | 98% (active) | 92.4% (active) | 37 | 99% (active) | 91.3% (active) | 74% (active) | 99% (active) | 91.5% (active) | 84% (active) | 99% (active) | 90.2% (active)
18 | COc1ccc(/C=C2\N=C(c3ccco3)OC2=O)cc1Br | 16 | 2% | -4.8% | -17 | -4% | 5.85% | -1 | 12% | 11% | 30 | 22% | 4.8% | 5% | 13% | 27.1% | -7% | -32% | 5.65%
19 | Oc1ccc(CNC2CCCCC2)cc1 | -4 | 4% | 70.8% (active) | -13 | -20% | 31.2% | -5 | 10% | 79.8% (active) | -2 | -11% | 50.5% | -14% | -20% | 37.4% | 1% | -25% | 46.9%
20 | CCOC(=O)N1CCN(C(=S)N/N=C(\C)c2ncccn2)CC1 | 4 | 99% (active) | 99.4% (active) | 9 | 99% (active) | 99.7% (active) | -5 | 99% (active) | 99.4% (active) | -40 | 99% (active) | 99.1% (active) | -22% | 99% (active) | 99.5% (active) | -4% | 99% (active) | 99.2% (active)

Source: PubChem BioAssay (NCI)
